{"source": "PubChem BioAssay AID1220", "about": "(Sanford-Burnham Center for Chemical Genomics, 2008)", "note": "The campaign covered roughly 190,000 compounds. About 1,300 (0.68%) were called active. No stated cut-off is given here; in the data, active means inhibition above about 50%; inactive means the rest. The entries come from a sample that favours actives as a whole."}
{"biological_target": "Mannose-6-phosphate isomerase (Homo sapiens) (UniProt P34949)", "sequence (P34949 whole entry, looked up)": "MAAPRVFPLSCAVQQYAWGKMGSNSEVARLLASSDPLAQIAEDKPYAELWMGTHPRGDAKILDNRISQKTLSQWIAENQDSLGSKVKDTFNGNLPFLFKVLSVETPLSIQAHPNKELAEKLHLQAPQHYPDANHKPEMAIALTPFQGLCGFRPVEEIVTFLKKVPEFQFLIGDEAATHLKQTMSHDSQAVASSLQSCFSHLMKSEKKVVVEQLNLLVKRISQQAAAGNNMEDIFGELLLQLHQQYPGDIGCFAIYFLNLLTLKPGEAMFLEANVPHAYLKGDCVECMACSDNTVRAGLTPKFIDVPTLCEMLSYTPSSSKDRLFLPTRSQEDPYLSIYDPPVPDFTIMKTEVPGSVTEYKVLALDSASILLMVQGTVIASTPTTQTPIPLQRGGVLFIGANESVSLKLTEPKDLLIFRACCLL", "assay": "human PMI inhibitors, high substrate, primary screen, biochemical, fluorescence intensity, high mannose 6-phosphate (AID 1220)", "conditions": "recombinant PMI enzyme, coupled fluorescence intensity; at 20 µM; stronger effect = higher value"}
{"smiles": "CC(=O)c1ccc2c3c(cccc13)CC2", "inhibition": "6% (inactive)"}
{"smiles": "CCOC(=O)c1c(C)[nH]c(C)c1C(=O)COC(=O)c1ccc(Cl)c(S(N)(=O)=O)c1", "inhibition": "-8.6% (inactive)"}
{"smiles": "CCN1CCN(C(=O)C(C)Nc2ccc(OC)cc2OC)CC1", "note": "(stereo not given)", "inhibition": "58.6% (active)"}
{"smiles": "Nc1cc(Cl)ccc1Oc1ccccc1", "inhibition": "-2.5% (inactive)"}
{"smiles": "O=c1[nH]c(=O)c2nc3c4ccccc4c4ccccc4c3nc2[nH]1", "inhibition": "11.6% (inactive)"}
{"smiles": "COC(=O)CN1C(=O)C2(C(C#N)=C(N)Oc3c2c(C)nn3-c2ccccc2)c2ccccc21", "note": "(stereo not given)", "inhibition": "58.9% (active)"}
{"smiles": "O=C(Nc1ccc(NC(=O)C2CCCN2C(=O)OCc2ccccc2)cc1)c1ccco1", "note": "(stereo not given)", "inhibition": "-8.3% (inactive)"}
{"smiles": "CCOC(=O)c1cnc2c(C#N)c(C)nn2c1-c1ccccc1", "inhibition": "3.5% (inactive)"}
{"smiles": "CCOc1cc(C)cc2oc(=O)cc(-c3ccccc3)c12", "inhibition": "6.3% (inactive)"}
{"smiles": "COCCN(CCOC)c1nc(N)c2c(N)nc3c(c2c1C#N)CC(=O)N3Cc1ccc(Cl)cc1", "inhibition": "25.1% (inactive)"}
{"smiles": "COc1ccc(OC)c(N=c2ssnc2Cl)c1", "inhibition": "67.4% (active)"}
{"smiles": "CC(/C=N/NC(=O)c1cc(-c2ccccc2)nc2ccccc12)=C\\c1ccco1", "inhibition": "63.2% (active)"}
{"smiles": "CCOC(=O)c1c(-c2ccc(C)o2)csc1NC(=O)COC(=O)c1cccs1", "inhibition": "16.6% (inactive)"}
{"smiles": "Oc1cccc(/C=N/Nc2cccc3cccnc23)c1", "inhibition": "20.3% (inactive)"}
{"smiles": "CCN1CCC(NC(=O)Nc2ccc(F)cc2F)CC1", "inhibition": "-11.5% (inactive)"}
{"smiles": "CCOC(=O)c1c(-c2ccc(C)s2)csc1NC(=O)c1cccs1", "inhibition": "-3.8% (inactive)"}
{"smiles": "O=c1[nH]c2cc([N+](=O)[O-])c(NCCO)c([N+](=O)[O-])c2[nH]1", "inhibition": "3.7% (inactive)"}
{"smiles": "O=C(Cc1cccs1)NC(c1ccccc1)c1ccccc1", "inhibition": "-1.3% (inactive)"}
{"smiles": "O=C1c2ccccc2C(=O)N1c1cccc2cccnc12", "inhibition": "-2.2% (inactive)"}
{"smiles": "CCN1C(=O)/C(=C\\c2ccc3c(c2)OCO3)C(C(=O)OC)=C1C", "inhibition": "-6.5% (inactive)"}
{"smiles": "COC(=O)C1=C(C)NC(=O)NC1c1ccc([N+](=O)[O-])o1", "note": "(stereo not given)", "inhibition": "10.9% (inactive)"}
{"smiles": "COc1c(O)ccc(C2NC(=O)NC(C)=C2C(=O)Nc2ccccc2C)c1[N+](=O)[O-]", "note": "(stereo not given)", "inhibition": "49.8% (inactive)"}
{"smiles": "CCOC(=O)c1cn2ccc(C)cc2n1", "inhibition": "10% (inactive)"}
{"smiles": "CCN(C(=O)COC(=O)c1ccc2[nH]c3c(c2c1)CCCC3)C1CCS(=O)(=O)C1", "note": "(stereo not given)", "inhibition": "-6% (inactive)"}
{"smiles": "COc1ccc([N+](=O)[O-])cc1NC(=O)CC(C)c1ccccc1", "note": "(stereo not given)", "inhibition": "14.4% (inactive)"}
{"smiles": "Cc1ccn(-c2cc(O)c(-n3ccc(C)n3)cc2O)n1", "inhibition": "13.9% (inactive)"}
{"smiles": "C/C(CCc1ccco1)=N\\NC(=O)CNc1c(Br)cc(Br)cc1Br", "inhibition": "-2.7% (inactive)"}
{"smiles": "Cc1cccc(OCCOCCN2CCNCC2)c1C", "inhibition": "-5% (inactive)"}
{"smiles": "COc1ccc(C2C(C#N)=C(N)OC3=C2C(=O)CCC3)cc1OC", "note": "(stereo not given)", "inhibition": "-4% (inactive)"}
{"smiles": "COC(=O)c1sccc1NC(=O)CSc1nnnn1-c1ccccc1F", "inhibition": "10.3% (inactive)"}
{"smiles": "COc1cccc(CN2CCNC(=O)C2CC(=O)NCc2cn3ccccc3n2)c1OC", "note": "(stereo not given)", "inhibition": "7.8% (inactive)"}
{"smiles": "CC(C)=CCN1CCN(Cc2cnc(N3CCOCC3)s2)CC1CCO", "note": "(stereo not given)", "inhibition": "-6.5% (inactive)"}
{"smiles": "Cc1ccc(/C=N/NC(=O)c2nnn(-c3nonc3N)c2CSc2ccc(Cl)cc2)cc1", "inhibition": "-7% (inactive)"}
{"smiles": "Nc1ccc(N2CCCCC2)cc1N1CCCCC1", "inhibition": "46.4% (inactive)"}
{"smiles": "CC1=C(C)/C(=N\\OS(=O)(=O)c2ccccc2)C=CC1=O", "inhibition": "49% (inactive)"}
{"smiles": "COc1ccccc1Nc1ccc(N)cc1", "inhibition": "23.2% (inactive)"}
{"smiles": "CC(C)CC(N=Cc1c(O)c2ccccc2oc1=O)C(=O)O", "note": "(stereo not given)", "inhibition": "-10.2% (inactive)"}
{"smiles": "Cc1ccc(CN(Cc2cc3cc4c(cc3[nH]c2=O)OCCO4)Cc2nnnn2Cc2ccco2)cc1", "inhibition": "17.2% (inactive)"}
{"smiles": "CCOc1cc(NC(=S)NCCCN2CCOCC2)c(OCC)cc1NC(=O)c1ccccc1", "inhibition": "24.1% (inactive)"}
{"smiles": "COCC(C)NC(=O)C(C)Oc1ccccc1", "note": "(stereo not given)", "inhibition": "-3.4% (inactive)"}
{"smiles": "O=C1COc2ccc(C(=O)COC(=O)Cc3ccccc3F)cc2N1", "inhibition": "-2.3% (inactive)"}
{"smiles": "COc1ccccc1NC(=S)N1CCN(C(=O)c2ccco2)CC1", "inhibition": "-3% (inactive)"}
{"smiles": "COc1cccc(NC(=O)CSCC(=O)O)c1", "inhibition": "8.3% (inactive)"}
{"smiles": "Cc1ccc(/C=C2\\SC(=S)N(C3CCS(=O)(=O)C3)C2=O)o1", "note": "(stereo not given)", "inhibition": "41.2% (inactive)"}
{"smiles": "O=[N+]([O-])c1cccc(/C=N/NC2=NCCCCC2)c1", "inhibition": "-4.3% (inactive)"}
{"smiles": "Cc1cc(C)nc(N2N=C(C(C)(C)C)CC2=O)n1", "inhibition": "-15% (inactive)"}
{"smiles": "Nc1ccc2nc(N3CCOCC3)sc2c1", "inhibition": "59.7% (active)"}
{"smiles": "COC(=O)CN1C(=O)C2(C(C#N)=C(N)Oc3cc(C)oc(=O)c32)c2ccccc21", "note": "(stereo not given)", "inhibition": "7.9% (inactive)"}
{"smiles": "CC(=O)C1=C(C)OC(N)=C(C#N)C1c1ccco1", "note": "(stereo not given)", "inhibition": "10.4% (inactive)"}
{"smiles": "CCN1C(=O)C2C(c3cccc(F)c3)NC(CC)(C(=O)OC)C2C1=O", "note": "(stereo not given)", "inhibition": "2.1% (inactive)"}
{"smiles": "COc1ccc(CCNC(=O)COC(=O)/C=C/c2cc(OC)c(OC)c(OC)c2)cc1OC", "inhibition": "-0.4% (inactive)"}
{"smiles": "CC(=O)Nc1cccc(NC(=O)CSc2ccc3nnc(CCNC(=O)c4ccccc4)n3n2)c1", "inhibition": "10.1% (inactive)"}
{"smiles": "CCOc1ccc(S(=O)(=O)n2cc(F)c(=O)[nH]c2=O)cc1", "inhibition": "11.2% (inactive)"}
{"smiles": "CCOC(=O)N1CCN(C(=O)C2CCN(CC3CCCCC3)CC2)CC1", "inhibition": "-10.5% (inactive)"}
{"smiles": "CCc1ccccc1N1CSC2=C(C#N)C(c3cc(OC)c(OC)cc3OC)CC(=O)N2C1", "note": "(stereo not given)", "inhibition": "9% (inactive)"}
{"smiles": "Cc1ccc2cc(C=O)c(Cl)nc2c1", "inhibition": "39.8% (inactive)"}
{"smiles": "CC(C)(C)c1ccc(O)c(N=Cc2cc(Br)ccc2O)c1", "inhibition": "39.3% (inactive)"}
{"smiles": "Cc1nc2ccc(NC(=S)N3CCC(C)CC3)cc2nc1C", "inhibition": "55.4% (active)"}
{"smiles": "O=[N+]([O-])c1ccc(N2CCOCC2)cc1N1CCCCC1", "inhibition": "-3.2% (inactive)"}
{"smiles": "CC(C)N1CC=C2C(C#N)=C(N)C(C#N)(C#N)C(c3ccccc3)C2C1", "note": "(stereo not given)", "inhibition": "20.5% (inactive)"}
{"smiles": "CC(=O)Nc1c([N+](=O)[O-])cc2[nH]c(=O)[nH]c2c1[N+](=O)[O-]", "inhibition": "56.9% (active)"}
{"smiles": "Nc1ccc(O)cc1C(=O)OCC(=O)c1ccc(C2CCCCC2)cc1", "inhibition": "60.3% (active)"}
{"smiles": "O=C(NCc1ccccc1)C1=C[C@@H](c2ccc(C(F)(F)F)cc2)C[C@@H](OCc2ccc(CO)cc2)O1", "inhibition": "50.2% (active)"}
{"smiles": "COc1cc(O)c(C(C)=O)cc1OC", "inhibition": "-17% (inactive)"}
{"smiles": "CCOC(=O)c1sc(NC(C)=O)c(C(=O)OCC)c1C", "inhibition": "7.7% (inactive)"}
{"smiles": "Cc1[nH][nH]c(=O)c1C(c1ccc(-c2ccc(Cl)c(Cl)c2)o1)c1c(C)[nH][nH]c1=O", "inhibition": "-45.1% (inactive)"}
{"smiles": "O=C(CNc1ccc(Br)cc1)NNC1=NCCC1", "inhibition": "-3.4% (inactive)"}
{"smiles": "CCOc1cc(NC(=S)NCCCN2CCOCC2)c(OCC)cc1NC(=O)c1cccc(F)c1", "inhibition": "49.5% (inactive)"}
{"smiles": "COc1cc(-c2ccc(NC(=O)CN3CCC(C)CC3)c(OC)c2)ccc1NC(=O)CN1CCC(C)CC1", "inhibition": "21% (inactive)"}
{"smiles": "COc1ccccc1CC(=O)NCC(c1ccco1)N1CCCCC1", "note": "(stereo not given)", "inhibition": "58.9% (active)"}
{"smiles": "CCN1C(=O)c2cccc3c(NC(=O)c4ccccc4)ccc1c23", "inhibition": "27.7% (inactive)"}
{"smiles": "CCOc1cc(/C=C2\\C(=O)N(Cc3ccco3)C(C)=C2C(=O)OC)ccc1O", "inhibition": "68.2% (active)"}
{"smiles": "CC(C)(C)C(=O)Nc1nnc(CC(=O)NCc2ccccc2)s1", "inhibition": "13.1% (inactive)"}
{"smiles": "CN1C(=O)c2ccccc2N(C)C1c1cccs1", "note": "(stereo not given)", "inhibition": "10% (inactive)"}
{"smiles": "Cc1cc(NC(=O)CCCC(=O)NCc2cccs2)no1", "inhibition": "3.8% (inactive)"}
{"smiles": "COCC(=O)Nc1nnc(CCc2ccccc2)s1", "inhibition": "9.8% (inactive)"}
{"smiles": "CC(=O)c1cc2c(cc1NC(=O)CCc1ccccc1)OCO2", "inhibition": "0.5% (inactive)"}
{"smiles": "CC(=O)c1ccc(N2CCN(C(=O)Nc3ccc(C)cc3)CC2)cc1", "inhibition": "-1.7% (inactive)"}
{"smiles": "Nc1nc(SCC(=O)NCc2ccccc2)[nH]c(=O)c1NC(=O)c1ccccc1F", "inhibition": "9.7% (inactive)"}
{"smiles": "Oc1c(Cl)cc(Cl)cc1C=Nc1ccc2c(c1)OCCO2", "inhibition": "25% (inactive)"}
{"smiles": "Cc1[nH][nH]c(=O)c1C(c1cc([N+](=O)[O-])ccc1O)c1c(C)[nH][nH]c1=O", "inhibition": "31.8% (inactive)"}
{"smiles": "COc1cc(CNn2cn[nH]c2=S)cc(Br)c1OCc1ccccc1F", "inhibition": "0.2% (inactive)"}
{"smiles": "CCCc1nc(N)c(C#N)c(-c2cccnc2)c1CC", "inhibition": "9.6% (inactive)"}
{"smiles": "CN1CCN(c2ccccc2NC(=O)c2sc3ccccc3c2Cl)CC1", "inhibition": "62.3% (active)"}
{"smiles": "CC1(C)NC(=O)N(CC(O)COc2ccc(-c3ccccc3)cc2)C1=O", "note": "(stereo not given)", "inhibition": "-0.4% (inactive)"}
{"smiles": "Cc1ccc(CN2CCN(/N=C/c3ccc(Cl)c([N+](=O)[O-])c3)CC2)cc1", "inhibition": "15.3% (inactive)"}
{"smiles": "CCOc1cccc(C=Nc2cc(C)cc(C)c2O)c1O", "inhibition": "7% (inactive)"}
{"smiles": "Cc1cccc(C)c1OCC(=O)Nc1nnc(C2CCCO2)s1", "note": "(stereo not given)", "inhibition": "53.1% (active)"}
{"smiles": "CCOC(=O)/C(=C/c1ccc(OC(=O)c2ccccc2)cc1)C(C)=O", "inhibition": "4.7% (inactive)"}
{"smiles": "CCN(CC)S(=O)(=O)c1cccc(NC(=O)c2cc(=O)[nH]c3ccccc23)c1", "inhibition": "4.5% (inactive)"}
{"smiles": "CC(=O)c1ccc(NC(=S)N2CCN(c3cccc(Cl)c3)CC2)cc1", "inhibition": "-8.9% (inactive)"}
{"smiles": "COc1ccc(NC(=O)Nc2ccc(C(=O)N3CCOCC3)cc2)c(OC)c1", "inhibition": "0.2% (inactive)"}
{"smiles": "COC(=O)C1=C(C)OC(N)=C(C#N)C1c1ccccc1", "note": "(stereo not given)", "inhibition": "-8.8% (inactive)"}
{"smiles": "Cc1ccc2nc(N3CCOCC3)c(C=O)c(=O)n2c1", "inhibition": "2.9% (inactive)"}
{"smiles": "Cc1ccc2c(c1C)OC(=O)CC2(C)C", "inhibition": "-5.5% (inactive)"}
{"smiles": "CCc1ccccc1NC(=O)c1cccc(Oc2ccc([N+](=O)[O-])cc2Cl)c1", "inhibition": "6.1% (inactive)"}
{"smiles": "COCCN(C(=O)CSc1nnc(-c2ccccc2F)n1C)c1c(N)n(Cc2ccccc2)c(=O)[nH]c1=O", "inhibition": "-3.1% (inactive)"}
{"smiles": "CCCCNC(=S)Nc1ccccc1F", "inhibition": "59% (active)"}
{"smiles": "Cc1nn(C)cc1C1C(C#N)=C(N)N(c2cccnc2)C2=C1C(=O)CCC2", "note": "(stereo not given)", "inhibition": "28.3% (inactive)"}
{"smiles": "NC(=O)C1=C[C@H](c2ccc3c(c2)OCO3)C[C@H](OCc2ccc(CO)cc2)O1", "inhibition": "59.9% (active)"}
